According to PMC8384837, “Expanding the binding specificity for RNA recognition by a PUF domain”:
Positions count from the first letter of the chain named.

Key:
Assay in all cases: yeast three-hybrid, YBZ-1, SC-Leu-His + 0.5 mM 3-AT, 4 days
Conditions in all cases: tags: N-Gal4 AD-HA kept; label: inside an RPR1-promoter hybrid RNA with tandem MS2 sites; ssRNA
PUM1 PUF domain R5-RHL = PUM1 PUF domain R5-RHL (Homo sapiens, UniProt Q14671 828-1176, C1007R;R1008H;Q1011L)
Method in brief: (§1)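 A centromeric plasmid in strain YBZ-1 co-expressed Pumilio-1 PUF domain libraries, randomized at the three base-contacting residues of each repeat, with matching RNA elements; the strain carries a LexA–MS2 coat fusion and a HIS3 reporter. After four days on SC-Leu (input) or SC-Leu-His + 0.5 mM 3-AT (selection), the repeat regions were PCR-amplified and Illumina-sequenced. The interaction score is the log change in variant frequency from input to selection, using log2 and a pseudocount of 1 where absent.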

PUM1 PUF domain R6-TWT = molecular target: T1, PUM1 PUF domain R6-TWT (Homo sapiens, UniProt Q14671 828-1176, N1043T;Y1044W;Q1047T)
T1 sequence: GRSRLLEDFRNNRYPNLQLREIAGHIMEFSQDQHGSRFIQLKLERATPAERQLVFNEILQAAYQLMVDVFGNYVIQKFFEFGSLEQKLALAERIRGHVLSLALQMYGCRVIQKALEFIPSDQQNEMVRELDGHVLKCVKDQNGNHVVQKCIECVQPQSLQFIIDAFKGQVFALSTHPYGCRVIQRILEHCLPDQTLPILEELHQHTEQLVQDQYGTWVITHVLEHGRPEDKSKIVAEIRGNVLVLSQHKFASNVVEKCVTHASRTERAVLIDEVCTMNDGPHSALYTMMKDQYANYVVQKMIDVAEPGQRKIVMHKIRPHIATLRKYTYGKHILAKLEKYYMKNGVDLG
Method in brief: as §1

PUM1 PUF domain R5-HRE = PUM1 PUF domain R5-HRE (Homo sapiens, UniProt Q14671 828-1176, C1007H;Q1011E)
Method in brief: as §1

PUM1 PUF domain R8-RRS = PUM1 PUF domain R8-RRS (Homo sapiens, UniProt Q14671 828-1176, N1122R;Y1123R;Q1126S)
Method in brief: as §1

PUM1 PUF domain R6-CWV = molecular target: T2, PUM1 PUF domain R6-CWV (Homo sapiens, UniProt Q14671 828-1176, N1043C;Y1044W;Q1047V)
T2 sequence: T1 sequence with T216C, T220V
Method in brief: as §1

PUM1 PUF domain R6-CWW = molecular target: T3, PUM1 PUF domain R6-CWW (Homo sapiens, UniProt Q14671 828-1176, N1043C;Y1044W;Q1047W)
T3 sequence: T1 sequence with T216C, T220W
Method in brief: as §1

PUM1 PUF domain R8-ARR = PUM1 PUF domain R8-ARR (Homo sapiens, UniProt Q14671 828-1176, N1122A;Y1123R;Q1126R)
Method in brief: as §1

PUM1 PUF domain R1-RRC = PUM1 PUF domain R1-RRC (Homo sapiens, UniProt Q14671 828-1176, S863R;Q867C)
Method in brief: as §1

PUM1 PUF domain R6-RRK = molecular target: T4, PUM1 PUF domain R6-RRK (Homo sapiens, UniProt Q14671 828-1176, N1043R;Y1044R;Q1047K)
T4 sequence: T1 sequence with T216R, W217R, T220K
Method in brief: as §1

For “GGCUAGAACUAGUGGAUCCCCCGGCGCCCGGCGGCUCGAGCCCGGGUAAGUGUAAAUAGUCUGCAUGCCGCCGGGCGCCAUGCCUGCAGGUCGACUCUAGAAAACAUG”, the binding signal (PUM1 PUF domain R5-RHL) was 3.44 log2 enrichment (interaction score), the binding signal (PUM1 PUF domain R6-TWT) was 1.62 log2 enrichment (interaction score) and the binding signal (PUM1 PUF domain R5-HRE) was 2.59 log2 enrichment (interaction score). The binding signal (PUM1 PUF domain R8-RRS) was 1.39 log2 enrichment (interaction score), the binding signal (PUM1 PUF domain R6-CWV) was 3.39 log2 enrichment (interaction score) and the binding signal (PUM1 PUF domain R6-CWW) was 3.56 log2 enrichment (interaction score). The binding signal (PUM1 PUF domain R8-ARR) was 1.18 log2 enrichment (interaction score).
“GGCUAGAACUAGUGGAUCCCCCGGCGCCCGGCGGCUCGAGCCCGGGUAAGUGUCAAUAGUCUGCAUGCCGCCGGGCGCCAUGCCUGCAGGUCGACUCUAGAAAACAUG” was tested, and the binding signal (PUM1 PUF domain R5-RHL) was 5.23 log2 enrichment (interaction score) and the binding signal (PUM1 PUF domain R5-HRE) was 4.28 log2 enrichment (interaction score).
With “GGCUAGAACUAGUGGAUCCCCCGGCGCCCGGCGGCUCGAGCCCGGGUAAGUGUAAAUUGUCUGCAUGCCGCCGGGCGCCAUGCCUGCAGGUCGACUCUAGAAAACAUG” the binding signal (PUM1 PUF domain R1-RRC) was 2.93 log2 enrichment (interaction score).
“GGCUAGAACUAGUGGAUCCCCCGGCGCCCGGCGGCUCGAGCCCGGGUAAGUGUAAAUCGUCUGCAUGCCGCCGGGCGCCAUGCCUGCAGGUCGACUCUAGAAAACAUG” was tested, and the binding signal (PUM1 PUF domain R1-RRC) was 2.87 log2 enrichment (interaction score).
With “GGCUAGAACUAGUGGAUCCCCCGGCGCCCGGCGGCUCGAGCCCGGGUAAGUGAAAAUAGUCUGCAUGCCGCCGGGCGCCAUGCCUGCAGGUCGACUCUAGAAAACAUG” the binding signal (PUM1 PUF domain R6-TWT) was 4.15 log2 enrichment (interaction score) and the binding signal (PUM1 PUF domain R6-CWV) was 1.98 log2 enrichment (interaction score).
In the case of “GGCUAGAACUAGUGGAUCCCCCGGCGCCCGGCGGCUCGAGCCCGGGUAAGUGCAAAUAGUCUGCAUGCCGCCGGGCGCCAUGCCUGCAGGUCGACUCUAGAAAACAUG”, the binding signal (PUM1 PUF domain R6-RRK) is reported as 4.5 log2 enrichment (interaction score).
With “GGCUAGAACUAGUGGAUCCCCCGGCGCCCGGCGGCUCGAGCCCGGGUAAGCGUAAAUAGUCUGCAUGCCGCCGGGCGCCAUGCCUGCAGGUCGACUCUAGAAAACAUG” the binding signal (PUM1 PUF domain R8-RRS) was 3.27 log2 enrichment (interaction score) and the binding signal (PUM1 PUF domain R8-ARR) was 2.33 log2 enrichment (interaction score).
